Where “and” joins values, the source holds several entries; their conditions need not be identical. Equal entries are not always repeated. The campaign covered roughly 5,500 compounds. About 2,000 (36%) were called active. About 18% were inconclusive and are not listed. Cut-off read from the data, not from the text of the source: active = normalized growth mostly below about 0.91 (no sharp cut-off); inconclusive = no clear call, values can overlap the other calls; inactive = mostly above about 0.92. Some of the results follow.
Test: chemical genetic growth profiling, strain panel (AID 1159580);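 note: tested at 20 µM; growth read once vehicle control cultures reached saturation at 30 °C; 1 = growth at the plate median or of vehicle wells; lower values mean less growth of the strain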
Conditions: S. cerevisiae deletion strains, growth OD

Measured: normalized growth

CNC(C)(C)Cc1ccccc1
inactive: locus YAL013W, strain DEP1, stronger effect = lower value 1.01 | locus YAL021C, strain ccr4, stronger effect = lower value 0.997 | locus YAL026C, strain drs2, stronger effect = lower value 1.01 | locus YAL030W, strain snc1, stronger effect = lower value 1.01 | locus YBL061C, strain skt5, stronger effect = lower value 1.02 | locus YBR009C, strain hhf1, stronger effect = lower value 1.02 | locus YBR021W, strain FUR4, stronger effect = lower value 1.01 | locus YBR023C, strain chs3, stronger effect = lower value 1.02 | locus YBR171W, strain sec66, stronger effect = lower value 1.02 | locus YBR229C, strain ROT2, stronger effect = lower value 1.01 | locus YBR231C, strain swc5, stronger effect = lower value 1.02 | locus YBR279W, strain paf1, stronger effect = lower value 1.01 | locus YCL011C, strain gbp2, stronger effect = lower value 1.02 | locus YCL016C, strain dcc1, stronger effect = lower value 1.02 | locus YCL029C, strain bik1, stronger effect = lower value 1 | locus YCL061C, strain MRC1, stronger effect = lower value 1.01 | locus YCL069W, strain vba3, stronger effect = lower value 1.01 | locus YCR088W, strain abp1, stronger effect = lower value 1.01 | locus YDL005C, strain med2, stronger effect = lower value 1.02 | locus YDL035C, strain GPR1, stronger effect = lower value 1.02 | locus YDL040C, strain nat1, stronger effect = lower value 1.01 | locus YDL074C, strain BRE1, stronger effect = lower value 0.988 | locus YDL101C, strain DUN1, stronger effect = lower value 1.01 | locus YDL134C, strain PPH21, stronger effect = lower value 1.02 | locus YDL185W, strain tfp1, stronger effect = lower value 1.01 | locus YDL192W, strain arf1, stronger effect = lower value 1 | locus YDR001C, strain nth1, stronger effect = lower value 1 | locus YDR069C, strain doa4, stronger effect = lower value 1.02 | locus YDR101C, strain arx1, stronger effect = lower value 1.02 | locus YDR137W, strain rgp1, stronger effect = lower value 0.958 | locus YDR150W, strain NUM1, stronger effect = lower value 1 | locus YDR159W, strain sac3, stronger effect = lower value 1 | locus YDR162C, strain NBP2, stronger effect = lower value 1.02 | locus YDR195W, strain ref2 1.02 | locus YDR297W, strain sur2, stronger effect = lower value 1.02 | locus YDR318W, strain mcm21, stronger effect = lower value 1.02 | locus YDR334W, strain swr1, stronger effect = lower value 0.991 | locus YDR335W, strain msn5, stronger effect = lower value 1.01 | locus YDR388W, stronger effect = lower value 1.01 | locus YDR392W, strain spt3, stronger effect = lower value 1.01 | locus YDR502C, strain sam2, stronger effect = lower value 0.993 | locus YEL003W, strain gim4, stronger effect = lower value 1.01 | locus YEL037C, strain rad23, stronger effect = lower value 1.01 | locus YEL061C, strain CIN8 (second series), stronger effect = lower value 1 | locus YEL061C, strain CIN8, stronger effect = lower value 1 | locus YER015W, strain faa2, stronger effect = lower value 1.02 | locus YER016W, strain bim1, stronger effect = lower value 1.01 | locus YER110C, stronger effect = lower value 0.999 | locus YER111C, strain swi4, stronger effect = lower value 0.988 | locus YER155C, strain BEM2 (second series), stronger effect = lower value 0.996 | locus YER155C, strain BEM2, stronger effect = lower value 1.01 | locus YER167W, strain BCK2, stronger effect = lower value 1.03 | locus YFR010W, strain ubp6, stronger effect = lower value 1.02 | locus YGL078C, strain dbp3, stronger effect = lower value 0.998 | locus YGL086W, strain mad1, stronger effect = lower value 0.997 | locus YGL167C, strain pmr1, stronger effect = lower value 1.01 | locus YGL173C, strain kem1, stronger effect = lower value 1.02 | locus YGL227W, strain vid30, stronger effect = lower value 1.02 | locus YGL240W, strain doc1, stronger effect = lower value 1.02 | locus YGL248W, strain PDE1, stronger effect = lower value 0.996 | locus YGL253W, strain hxk2, stronger effect = lower value 1.03 | locus YGR078C, strain PAC10, stronger effect = lower value 0.994 | locus YGR135W, strain pre9, stronger effect = lower value 1.03 | locus YGR252W, strain gcn5, stronger effect = lower value 1 | locus YHR013C, strain ard1, stronger effect = lower value 1.04 | locus YHR027C, strain rpn1, stronger effect = lower value 1.02 | locus YHR030C, strain SLT2, stronger effect = lower value 1.01 and 1.04 | locus YHR079C, strain IRE1 (second series), stronger effect = lower value 1 | locus YHR079C, strain IRE1, stronger effect = lower value 1.04 | locus YHR094C, strain hxt1, stronger effect = lower value 1 | locus YHR129C, strain ARP1, stronger effect = lower value 1.01 | locus YHR142W, strain chs7, stronger effect = lower value 1.01 | locus YHR200W, strain rpn10, stronger effect = lower value 1.01 | locus YIL066C, strain RNR3, stronger effect = lower value 1 | locus YIL073C, strain SPO22, stronger effect = lower value 1.06 | locus YIL125W, strain kgd1, stronger effect = lower value 0.996 | locus YIR030C, strain dcg1, stronger effect = lower value 1.01 | locus YJL092W, strain hpr5, stronger effect = lower value 1.01 | locus YJL095W, strain BCK1 (second series), stronger effect = lower value 1.01 | locus YJL095W, strain BCK1, stronger effect = lower value 0.99 and 1.04 | locus YJL115W, strain asf1, stronger effect = lower value 1.01 | locus YJL129C, strain trk1, stronger effect = lower value 0.983 | locus YJL134W, strain LCB3, stronger effect = lower value 1.01 | locus YJL154C, strain vps35, stronger effect = lower value 1 | locus YJL164C, strain tpk1, stronger effect = lower value 1.02 | locus YJL166W, strain qcr8, stronger effect = lower value 1.02 | locus YJL168C, strain set2, stronger effect = lower value 1 | locus YJL187C, strain SWE1 (second series), stronger effect = lower value 0.986 | locus YJL187C, strain SWE1, stronger effect = lower value 1.02

Reference: PubChem BioAssay AID1159580 (chemical genetic matrix, 2015)
